Results taken from the antibiotic and cytotoxicity screens of Wong et al. (2023).
The whole screen tested about 39,000 compounds, of which about 1,500 (3.8%) were called active. This excerpt belongs to a sample that is enriched for actives.

The molecules below were run on HSkMC (human skeletal muscle cells) (assay: cytotoxicity call (relative viability < 0.9)). Details: 10 µM.

Row | SMILES | cytotoxicity call
1 | O=C(C[C@@H]1CC[C@H]2[C@@H](COC[C@H](O)CN2S(=O)(=O)c2ccc(F)cc2)O1)N[C@H]1CCN(Cc2ccccc2)C1 | inactive
2 | COC1C=COC2(C)Oc3c(C)c(O)c4c(O)c(c(C=NN5CCN(C6CCCC6)CC5)c(O)c4c3C2=O)NC(=O)C(C)=CC=CC(C)C(O)C(C)C(O)C(C)C(OC(C)=O)C1C (configuration not stated) | inactive
3 | CN1CCN(c2nc3c(c(=O)[nH]c(=O)n3C)n2CC(=O)c2ccc(Cl)cc2)CC1 | inactive
4 | C[C@@H]1CN([C@@H](C)CO)C(=O)c2cc(NS(=O)(=O)c3ccc(F)cc3)ccc2O[C@@H](C)CCCCO[C@H]1CN(C)Cc1ccc(C(=O)O)cc1 | inactive
5 | C[C@@H]1CCCCO[C@H](CN(C)Cc2ccc(Cl)c(Cl)c2)[C@@H](C)CN([C@@H](C)CO)C(=O)c2cc(NS(=O)(=O)c3ccccc3)ccc2O1 | active
6 | NC(=O)c1c(Cl)ncc2c1NCC2 | inactive
7 | CC1(C)CCC2(C(=O)O)CCC3(C)C(=CCC4C5(C)CCC(O)C(C)(C)C5CCC43C)C2C1 (configuration not stated) | inactive
8 | CNC[C@H]1OCCCC[C@@H](C)Oc2ccc(NC(=O)Nc3cccc4ccccc34)cc2C(=O)N([C@H](C)CO)C[C@@H]1C | inactive
9 | C[C@@H]1CCCCO[C@H](CN(C)Cc2ccc(Cl)c(Cl)c2)[C@@H](C)CN([C@@H](C)CO)C(=O)c2cc(NC(=O)Nc3ccc4c(c3)OCO4)ccc2O1 | inactive
10 | CN1CCN(C(=O)C[C@H]2CC[C@@H]3[C@H](COC[C@@H](O)CN3C(=O)Nc3ccc4c(c3)OCO4)O2)CC1 | inactive
11 | Cc1noc(C)c1NC(=O)Nc1cccc2c1O[C@@H](CN(C)Cc1ccc(Oc3ccccc3)cc1)[C@@H](C)CN([C@H](C)CO)C2=O | inactive
12 | C[C@@H]1CN([C@H](C)CO)C(=O)Cc2cc(NS(C)(=O)=O)ccc2O[C@H]1CN(C)C(=O)Nc1ccc2c(c1)OCO2 | inactive
13 | C[C@@H]1CN([C@H](C)CO)C(=O)c2cc(NC(=O)Nc3cccc4ccccc34)ccc2O[C@H]1CN(C)C(=O)Nc1cccc2ccccc12 | inactive
14 | COc1cc2c(cc1O)CCN[C@]21CS[C@@H]2c3c(OC(C)=O)c(C)c4c(c3[C@H](COC1=O)N1[C@@H]2[C@H]2c3c(cc(C)c(OC)c3O)C[C@@H]([C@@H]1O)N2C)OCO4 | active
15 | CO/N=[N+](\[O-])NC(C)C | inactive
16 | Cc1ccc(S(=O)(=O)Nc2ccc3c(c2)C(=O)N([C@H](C)CO)C[C@H](C)[C@@H](CN(C)Cc2ccc(C(F)(F)F)cc2)OCCCC[C@H](C)O3)cc1 | inactive
17 | COC[C@@H]1CN(C(=O)[C@H]2CCCN2C)N1 | inactive
18 | C[C@@H]1CCCCO[C@H](CN(C)CC2CC2)[C@@H](C)CN([C@H](C)CO)C(=O)c2cc(NC(=O)Nc3cccc4ccccc34)ccc2O1 | inactive
19 | Cc1cc(C)c(NC(=O)CN(CC(=O)O)CC(=O)O)c(C)c1Br | inactive
20 | COc1ccc(S(=O)(=O)Nc2cccc3c2O[C@H](CN(C)S(=O)(=O)c2cn(C)cn2)[C@@H](C)CN([C@@H](C)CO)C3=O)cc1 | inactive
21 | C[C@@H]1CN([C@@H](C)CO)C(=O)c2cc(NC(=O)Cn3cnnn3)ccc2O[C@@H]1CN(C)S(=O)(=O)c1ccccc1 | inactive

Row | SMILES | cytotoxicity call
22 | C[C@@H]1CN([C@H](C)CO)C(=O)c2cc(NC(=O)Nc3cccc4ccccc34)ccc2O[C@H]1CN(C)Cc1ccc(-c2ccccc2)cc1 | inactive
23 | C[C@H](CO)N1C[C@H](C)[C@H](CN(C)C(=O)Nc2cccc3ccccc23)Oc2c(NS(=O)(=O)c3ccc(F)cc3)cccc2C1=O | active
24 | C[C@H](CO)N1C[C@H](C)[C@H](CN(C)CC2CCOCC2)Oc2ncc(C#CCc3ccccc3)cc2C1=O | inactive
25 | C[C@@H]1CN([C@H](C)CO)C(=O)c2cc(NC(=O)Nc3ccc(C(F)(F)F)cc3)ccc2O[C@@H]1CN(C)C(=O)NC1CCCCC1 | active
26 | O=C(NC1CCCCC1)N1c2ccccc2C=Cc2ccccc21 | inactive
27 | C=CC[C@@H](CC(=O)N(CCO)Cc1ccccc1)C(=O)N[C@@H](COC(=O)[C@H](CC=C)Cc1ccc(F)cc1)Cc1c[nH]c2ccccc12 | active
28 | Cc1ccc(S(=O)(=O)N(C)C[C@@H]2OCCCC[C@H](C)Oc3ccc(NC(=O)Nc4c(C)noc4C)cc3C(=O)N([C@H](C)CO)C[C@H]2C)cc1 | inactive
29 | Cc1cc(Oc2ccnc3cc(Cl)ccc23)ccc1Cl | inactive
30 | C[C@@H]1CN([C@H](C)CO)C(=O)c2cccc(NC(=O)Nc3ccc(C(F)(F)F)cc3)c2O[C@H]1CN(C)Cc1ccc(C(F)(F)F)cc1 | inactive
31 | C[C@H](CO)N1C[C@H](C)[C@H](CN(C)Cc2ccncc2)Oc2c(NC(=O)Nc3cccc4ccccc34)cccc2C1=O | inactive
32 | C[C@H]1CN([C@@H](C)CO)C(=O)c2cc(NC(=O)C3CC3)ccc2O[C@H]1CN(C)Cc1ccc2c(c1)OCO2 | inactive
33 | CC1(C)CC[C@]2(C(=O)O[C@H]3O[C@@H](CO)[C@@H](O)[C@@H](O)[C@@H]3O)CC[C@]3(C)C(=CC[C@H]4[C@@]5(C)C[C@@H](O)[C@H](O[C@H]6O[C@H](C(=O)O)[C@@H](O)[C@@H](O)[C@@H]6O)C(C)(C)[C@@H]5CC[C@]43C)[C@@H]2C1 | inactive
34 | C[C@H](CO)N1C[C@H](C)[C@@H](CN(C)CC2CC2)Oc2c(NC(=O)Nc3cccc4ccccc34)cccc2C1=O | inactive
35 | C[C@H](CO)N1C[C@H](C)[C@@H](CN(C)C(=O)Nc2cccc3ccccc23)OCCCC[C@H](C)Oc2ccc(NC(=O)Nc3ccc(C(F)(F)F)cc3)cc2C1=O | inactive
36 | C[C@H](CO)N1C[C@H](C)[C@@H](CN(C)Cc2ccccc2)OCCCC[C@H](C)Oc2ccc(NC(=O)Nc3ccc(C(F)(F)F)cc3)cc2C1=O | active
37 | CSc1nc(=O)c(C)n[nH]1 | inactive
38 | C[C@@H]1CN([C@@H](C)CO)C(=O)Cc2cc(NC(=O)C3CCCCC3)ccc2O[C@H]1CN(C)C(=O)Nc1ccc(C(F)(F)F)cc1 | inactive
39 | C[C@H](CO)N1C[C@H](C)[C@@H](CN(C)C(=O)Nc2ccc(C(F)(F)F)cc2)Oc2c(NC(=O)Nc3cccc4ccccc34)cccc2C1=O | active
40 | C[C@@H]1CN([C@@H](C)CO)C(=O)c2cccc(NC(=O)Nc3ccc(C(F)(F)F)cc3)c2O[C@@H]1CN(C)CC1CCCCC1 | inactive
41 | COc1ccc2c3c([nH]c2c1)[C@H](CO)N(CC1CCCCC1)C[C@]13CCN(CC1)C(=O)Nc1cccc(c1)F | inactive
42 | COc1ccc(CC2c3cc(OC)c(OC)cc3CC[N+]2(C)CCC(=O)OCCCCCOC(=O)CC[N+]2(C)CCc3cc(OC)c(OC)cc3C2Cc2ccc(OC)c(OC)c2)cc1OC.O=S(=O)([O-])c1ccccc1.O=S(=O)([O-])c1ccccc1 (configuration not stated) | inactive

Row | SMILES | cytotoxicity call
43 | COc1ccc2c3c([nH]c2c1)[C@H](CO)N(C[C@]13CCN(CC1)CC1CCCCC1)C(=O)Nc1cccc(c1)F | active
44 | CN(C)Cc1cn(CC[C@H]2CC[C@@H](NC(=O)Cc3cccnc3)[C@H](CO)O2)nn1 | inactive
45 | C[C@@H]1CN([C@H](C)CO)C(=O)CCCn2cc(nn2)CO[C@H]1CN(C)S(=O)(=O)c1cn(C)cn1 | inactive
46 | COc1ccc(S(=O)(=O)Nc2ccc3c(c2)C(=O)N([C@@H](C)CO)C[C@@H](C)[C@@H](CN(C)Cc2ccc(C(=O)O)cc2)OCCCC[C@H](C)O3)cc1 | inactive
47 | CCOc1cc(C(C)(C)C)ccc1C1=N[C@@](C)(c2ccc(Cl)cc2)[C@@](C)(c2ccc(Cl)cc2)N1C(=O)N1CCN(CCCS(C)(=O)=O)CC1 | active
48 | C[C@@H]1CN([C@H](C)CO)C(=O)c2cc(NC(=O)Nc3ccc4c(c3)OCO4)ccc2O[C@@H]1CN(C)Cc1ccc(Oc2ccccc2)cc1 | active
49 | C[C@@H]1CN([C@@H](C)CO)C(=O)Cc2cc(NS(=O)(=O)c3ccc(F)cc3)ccc2O[C@H]1CN(C)Cc1ccc(-c2ccccc2)cc1 | inactive
50 | O=C(O)CCN1CCCCCC1=O | inactive
51 | C[C@H]1CN([C@@H](C)CO)C(=O)c2cc(NS(C)(=O)=O)ccc2O[C@H]1CN(C)Cc1ccc2c(c1)OCO2 | inactive
52 | Cc1ccc(-c2ccc3c(c2)O[C@H](CN(C)C(=O)Nc2ccc(C(F)(F)F)cc2)[C@H](C)CN([C@H](C)CO)S3(=O)=O)cc1 | inactive
53 | C[C@H](CO)N1C[C@H](C)[C@H](CN(C)Cc2ccc(Cl)c(Cl)c2)Oc2c(NC(=O)Nc3ccccc3)cccc2C1=O | inactive
54 | C[C@@H]1CN([C@@H](C)CO)C(=O)Cc2cc(NS(=O)(=O)c3cn(C)cn3)ccc2O[C@@H]1CN(C)C(=O)Nc1ccc(F)cc1 | inactive
55 | C[C@@H]1CCCCO[C@H](CN(C)Cc2ccc(C(F)(F)F)cc2)[C@@H](C)CN([C@@H](C)CO)C(=O)c2cc(NC(=O)Nc3ccc(C(F)(F)F)cc3)ccc2O1 | inactive
56 | CN1CCN(C(=O)C[C@H]2C=C[C@H](NC(=O)Nc3ccccc3F)[C@@H](CO)O2)CC1 | inactive
57 | O=C1O[C@@H](c2ccccc2)[C@@H](c2ccccc2)N2[C@@H](c3ccc(OCCO)cc3)[C@]3(C(=O)Nc4ccc(C#CC5(O)CCCCCC5)cc43)[C@@H](C(=O)Nc3nc4ccccc4s3)[C@H]12 | inactive
58 | CCCCCCCCCCNc1cc(CO)c2cc[nH]c2c1 | inactive
59 | CO[C@@H]1CN(C)C(=O)c2ccc(NS(=O)(=O)CC(F)(F)F)cc2OC[C@H](C)N(Cc2cccnc2)C[C@H]1C | inactive
60 | C[C@@H]1CCCCO[C@H](CN(C)C)[C@H](C)CN([C@@H](C)CO)C(=O)c2cc(NC(=O)Nc3cccc4ccccc34)ccc2O1 | inactive
61 | C[C@H]1CN([C@@H](C)CO)C(=O)c2cc(NC(=O)Cc3ccccc3)ccc2O[C@@H]1CN(C)C(=O)Nc1cccc2ccccc12 | inactive
62 | CN(C)C1CCN(C(=O)c2cnc(-c3noc4cc(-c5cccc(C(F)(F)F)c5)ccc34)s2)CC1 | active
